# Legend:
# Assay in all cases: DAPPL (digital affinity profiling via proximity ligation, sequencing); 10 mM Tris-HCl pH 7.5, 50 mM NaCl, 1 mM DTT, 4% glycerol, room temperature, 30 min; GST-TFs on glutathione beads, 16-mer random dsDNA library, 0.1% formaldehyde crosslink after washing; high values mean tight binding
# [1] = molecular target: T1, FEV (Homo sapiens, UniProt Q99581 1-238); settings: protein: recombinant; tags: N-terminal GST; dsDNA, one strand shown
# T1 sequence: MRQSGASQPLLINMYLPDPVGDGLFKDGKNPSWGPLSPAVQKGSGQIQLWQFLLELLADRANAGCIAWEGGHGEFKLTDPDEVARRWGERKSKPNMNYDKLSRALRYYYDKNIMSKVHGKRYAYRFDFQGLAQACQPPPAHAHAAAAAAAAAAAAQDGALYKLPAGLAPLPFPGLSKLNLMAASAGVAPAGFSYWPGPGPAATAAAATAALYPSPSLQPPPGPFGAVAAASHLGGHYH
# How it was run: (§1)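 Human transcription factors fused to GST were expressed in yeast, captured on glutathione beads, given DNA barcodes and pooled with a GST-only negative control. Pools were incubated with 200 nmole of a 16-mer random double-stranded DNA library in Tris/NaCl/DTT/glycerol buffer at room temperature for 30 min. They were then washed, crosslinked with 0.1% formaldehyde, proximity-ligated (BsaI/T4 ligase, 1 h, 37 °C), PCR-amplified and sequenced on an Illumina NextSeq500. Binding signal is each 6-mer's read frequency for a factor divided by its frequency for the GST control.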
# [2] = molecular target: ETV5 (Homo sapiens, UniProt P41161 1-510); settings: protein: recombinant; tags: N-terminal GST; dsDNA, one strand shown
# Sequence of ETV5 (P41161 whole entry): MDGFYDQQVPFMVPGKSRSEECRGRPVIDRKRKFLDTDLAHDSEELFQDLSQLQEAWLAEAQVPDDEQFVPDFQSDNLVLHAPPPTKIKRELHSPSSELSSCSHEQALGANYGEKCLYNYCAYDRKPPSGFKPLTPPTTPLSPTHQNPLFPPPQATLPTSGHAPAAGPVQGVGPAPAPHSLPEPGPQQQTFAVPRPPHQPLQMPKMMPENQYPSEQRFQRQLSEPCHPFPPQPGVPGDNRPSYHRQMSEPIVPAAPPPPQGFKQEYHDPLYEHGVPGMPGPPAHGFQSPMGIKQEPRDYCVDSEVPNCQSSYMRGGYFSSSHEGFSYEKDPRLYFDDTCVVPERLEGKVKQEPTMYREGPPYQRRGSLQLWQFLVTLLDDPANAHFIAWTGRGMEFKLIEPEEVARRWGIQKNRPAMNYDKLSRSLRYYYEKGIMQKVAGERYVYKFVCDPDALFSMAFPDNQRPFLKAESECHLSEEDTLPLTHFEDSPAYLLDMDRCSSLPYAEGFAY
# How it was run: as §1
# [3] = molecular target: HSF1 (Homo sapiens, UniProt Q00613 1-529); settings: protein: recombinant; tags: N-terminal GST; chain copies: 3; dsDNA, one strand shown
# Sequence of HSF1 (Q00613 whole entry): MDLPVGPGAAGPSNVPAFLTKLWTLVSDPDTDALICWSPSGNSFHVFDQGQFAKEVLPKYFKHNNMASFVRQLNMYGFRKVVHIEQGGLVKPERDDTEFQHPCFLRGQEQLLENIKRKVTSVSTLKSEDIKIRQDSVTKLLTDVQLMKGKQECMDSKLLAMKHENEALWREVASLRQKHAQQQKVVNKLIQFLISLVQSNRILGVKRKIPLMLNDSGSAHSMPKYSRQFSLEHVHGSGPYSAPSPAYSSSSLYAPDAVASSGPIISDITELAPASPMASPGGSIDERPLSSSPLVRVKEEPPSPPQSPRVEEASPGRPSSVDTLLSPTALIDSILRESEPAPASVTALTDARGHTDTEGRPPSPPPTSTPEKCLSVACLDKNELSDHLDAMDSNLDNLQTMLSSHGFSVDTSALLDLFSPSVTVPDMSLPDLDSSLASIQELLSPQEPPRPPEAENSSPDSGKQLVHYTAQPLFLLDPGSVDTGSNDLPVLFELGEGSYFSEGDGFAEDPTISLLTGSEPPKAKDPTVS
# How it was run: as §1
# [4] = molecular target: T2, SPIC (Homo sapiens, UniProt Q8N5J4 1-248); settings: protein: recombinant; tags: N-terminal GST; dsDNA, one strand shown
# T2 sequence: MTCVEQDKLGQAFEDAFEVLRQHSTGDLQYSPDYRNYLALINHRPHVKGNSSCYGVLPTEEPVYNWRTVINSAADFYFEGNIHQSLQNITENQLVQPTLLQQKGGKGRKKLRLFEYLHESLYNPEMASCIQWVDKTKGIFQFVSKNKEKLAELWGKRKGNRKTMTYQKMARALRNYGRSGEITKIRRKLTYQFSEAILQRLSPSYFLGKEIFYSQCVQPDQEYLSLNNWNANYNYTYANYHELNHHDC
# How it was run: as §1
# [5] = molecular target: ELF4 (Homo sapiens, UniProt Q99607 1-663); settings: protein: recombinant; tags: N-terminal GST; dsDNA, one strand shown
# Sequence of ELF4 (Q99607 whole entry): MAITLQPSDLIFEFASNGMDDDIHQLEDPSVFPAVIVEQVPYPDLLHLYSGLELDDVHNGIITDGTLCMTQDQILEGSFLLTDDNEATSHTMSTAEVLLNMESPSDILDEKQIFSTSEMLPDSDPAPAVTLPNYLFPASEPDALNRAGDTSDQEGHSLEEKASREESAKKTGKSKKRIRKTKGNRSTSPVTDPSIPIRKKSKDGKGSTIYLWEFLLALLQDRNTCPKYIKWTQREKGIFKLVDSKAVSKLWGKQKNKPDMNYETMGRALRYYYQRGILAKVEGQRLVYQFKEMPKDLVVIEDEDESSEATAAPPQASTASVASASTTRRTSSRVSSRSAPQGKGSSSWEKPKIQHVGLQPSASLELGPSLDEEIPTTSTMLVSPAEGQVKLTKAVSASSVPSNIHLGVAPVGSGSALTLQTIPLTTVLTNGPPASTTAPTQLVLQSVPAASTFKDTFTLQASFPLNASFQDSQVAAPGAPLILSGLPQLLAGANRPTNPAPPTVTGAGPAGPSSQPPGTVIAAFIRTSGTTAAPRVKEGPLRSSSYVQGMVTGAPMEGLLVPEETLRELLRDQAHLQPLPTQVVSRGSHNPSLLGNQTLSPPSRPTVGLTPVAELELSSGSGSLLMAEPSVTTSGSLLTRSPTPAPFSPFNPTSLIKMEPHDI
# How it was run: as §1
# [6] = molecular target: T3, ELK4 (Homo sapiens, UniProt P28324-2 1-405); settings: protein: recombinant; tags: N-terminal GST; dsDNA, one strand shown
# T3 sequence: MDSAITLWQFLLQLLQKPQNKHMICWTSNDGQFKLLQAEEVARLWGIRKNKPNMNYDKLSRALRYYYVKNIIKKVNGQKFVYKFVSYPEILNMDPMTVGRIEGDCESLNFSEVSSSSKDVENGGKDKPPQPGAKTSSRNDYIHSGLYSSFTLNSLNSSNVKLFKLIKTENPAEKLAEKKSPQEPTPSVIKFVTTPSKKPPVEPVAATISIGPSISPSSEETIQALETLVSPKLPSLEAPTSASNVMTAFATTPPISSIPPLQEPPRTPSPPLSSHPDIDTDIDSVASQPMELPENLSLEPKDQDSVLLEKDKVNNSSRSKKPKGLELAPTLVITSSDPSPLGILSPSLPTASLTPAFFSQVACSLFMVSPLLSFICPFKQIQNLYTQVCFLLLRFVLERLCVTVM
# How it was run: as §1
# [7] = molecular target: T4, ETV2 (Homo sapiens, UniProt O00321 1-342); settings: protein: recombinant; tags: N-terminal GST; dsDNA, one strand shown
# T4 sequence: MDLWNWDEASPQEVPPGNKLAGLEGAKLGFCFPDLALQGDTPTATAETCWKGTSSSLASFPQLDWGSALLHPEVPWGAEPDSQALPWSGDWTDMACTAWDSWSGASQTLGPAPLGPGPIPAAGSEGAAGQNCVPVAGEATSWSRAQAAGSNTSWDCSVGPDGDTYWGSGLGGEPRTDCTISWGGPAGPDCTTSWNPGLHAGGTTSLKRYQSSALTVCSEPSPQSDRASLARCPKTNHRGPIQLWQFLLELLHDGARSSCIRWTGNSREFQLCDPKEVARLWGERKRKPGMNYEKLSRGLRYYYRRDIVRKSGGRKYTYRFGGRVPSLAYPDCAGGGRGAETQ
# How it was run: as §1
# [8] = molecular target: T5, ELF3 (Homo sapiens, UniProt P78545 1-371); settings: protein: recombinant; tags: N-terminal GST; dsDNA, one strand shown
# T5 sequence: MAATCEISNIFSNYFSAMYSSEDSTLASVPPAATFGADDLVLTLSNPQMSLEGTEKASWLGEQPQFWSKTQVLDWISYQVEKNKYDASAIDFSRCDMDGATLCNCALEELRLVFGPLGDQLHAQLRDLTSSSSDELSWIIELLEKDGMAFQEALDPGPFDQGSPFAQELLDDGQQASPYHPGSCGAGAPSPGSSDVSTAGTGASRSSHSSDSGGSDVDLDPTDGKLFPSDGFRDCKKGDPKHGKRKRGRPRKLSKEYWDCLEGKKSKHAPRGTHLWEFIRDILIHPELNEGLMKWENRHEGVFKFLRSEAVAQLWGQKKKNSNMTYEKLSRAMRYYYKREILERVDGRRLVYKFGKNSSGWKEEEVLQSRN
# How it was run: as §1
# [9] = molecular target: CRX (Homo sapiens, UniProt O43186 1-299); settings: protein: recombinant; tags: N-terminal GST; dsDNA, one strand shown
# Sequence of CRX (O43186 whole entry): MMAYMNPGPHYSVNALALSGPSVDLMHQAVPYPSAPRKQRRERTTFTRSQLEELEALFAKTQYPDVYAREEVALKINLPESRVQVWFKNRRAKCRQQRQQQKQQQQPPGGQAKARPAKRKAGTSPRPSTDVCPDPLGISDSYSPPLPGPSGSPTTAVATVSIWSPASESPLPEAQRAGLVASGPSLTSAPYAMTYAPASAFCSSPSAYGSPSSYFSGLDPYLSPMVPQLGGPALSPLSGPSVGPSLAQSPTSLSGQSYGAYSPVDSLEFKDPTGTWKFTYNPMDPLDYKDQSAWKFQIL
# How it was run: as §1
# [10] = molecular target: ETV1 (Homo sapiens, UniProt P50549 1-477); settings: protein: recombinant; tags: N-terminal GST; dsDNA, one strand shown
# Sequence of ETV1 (P50549 whole entry): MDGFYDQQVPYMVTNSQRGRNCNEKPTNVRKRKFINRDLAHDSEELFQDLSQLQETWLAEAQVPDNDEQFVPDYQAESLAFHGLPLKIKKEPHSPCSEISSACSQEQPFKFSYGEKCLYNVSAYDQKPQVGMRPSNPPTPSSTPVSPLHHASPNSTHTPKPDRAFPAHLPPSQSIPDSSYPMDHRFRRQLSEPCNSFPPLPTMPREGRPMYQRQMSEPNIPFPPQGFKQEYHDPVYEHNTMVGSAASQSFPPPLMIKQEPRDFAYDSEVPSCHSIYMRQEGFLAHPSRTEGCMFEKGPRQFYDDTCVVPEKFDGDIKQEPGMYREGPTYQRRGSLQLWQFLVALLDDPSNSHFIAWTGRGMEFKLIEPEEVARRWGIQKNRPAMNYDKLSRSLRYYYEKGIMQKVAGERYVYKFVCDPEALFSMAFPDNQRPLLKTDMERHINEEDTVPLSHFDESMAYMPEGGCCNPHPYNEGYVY
# How it was run: as §1
# [11] = molecular target: T6, ERF (Homo sapiens, UniProt P50548 1-548); settings: protein: recombinant; tags: N-terminal GST; dsDNA, one strand shown
# T6 sequence: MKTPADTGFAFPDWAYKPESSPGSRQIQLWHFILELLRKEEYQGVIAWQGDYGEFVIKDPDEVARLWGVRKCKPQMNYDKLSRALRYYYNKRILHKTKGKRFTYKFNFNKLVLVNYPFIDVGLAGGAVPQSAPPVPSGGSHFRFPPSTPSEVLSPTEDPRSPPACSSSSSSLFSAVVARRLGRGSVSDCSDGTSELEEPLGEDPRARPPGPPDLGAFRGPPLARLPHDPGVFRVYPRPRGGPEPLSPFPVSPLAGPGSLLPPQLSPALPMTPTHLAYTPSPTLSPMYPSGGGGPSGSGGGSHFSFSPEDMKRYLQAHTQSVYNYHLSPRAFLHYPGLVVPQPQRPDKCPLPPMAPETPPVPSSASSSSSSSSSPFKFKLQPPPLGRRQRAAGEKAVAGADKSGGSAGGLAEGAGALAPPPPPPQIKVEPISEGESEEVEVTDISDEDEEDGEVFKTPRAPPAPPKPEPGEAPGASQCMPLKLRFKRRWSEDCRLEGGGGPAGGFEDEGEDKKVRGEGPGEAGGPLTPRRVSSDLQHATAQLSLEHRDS
# How it was run: as §1
# [12] = molecular target: T7, ETV3L (Homo sapiens, UniProt Q6ZN32 1-361); settings: protein: recombinant; tags: N-terminal GST; dsDNA, one strand shown
# T7 sequence: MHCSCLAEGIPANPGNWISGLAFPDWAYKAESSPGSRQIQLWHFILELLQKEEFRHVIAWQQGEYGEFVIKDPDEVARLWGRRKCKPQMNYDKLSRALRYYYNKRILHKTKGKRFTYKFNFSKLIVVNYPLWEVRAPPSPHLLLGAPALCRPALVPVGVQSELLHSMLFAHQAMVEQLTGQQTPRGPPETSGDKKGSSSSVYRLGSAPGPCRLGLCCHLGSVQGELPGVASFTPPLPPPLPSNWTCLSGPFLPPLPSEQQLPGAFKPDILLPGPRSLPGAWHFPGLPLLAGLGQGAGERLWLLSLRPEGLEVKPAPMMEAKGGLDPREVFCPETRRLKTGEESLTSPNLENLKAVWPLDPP
# How it was run: as §1
# [13] = molecular target: T8, ETS2 (Homo sapiens, UniProt P15036 1-469); settings: protein: recombinant; tags: N-terminal GST; dsDNA, one strand shown
# T8 sequence: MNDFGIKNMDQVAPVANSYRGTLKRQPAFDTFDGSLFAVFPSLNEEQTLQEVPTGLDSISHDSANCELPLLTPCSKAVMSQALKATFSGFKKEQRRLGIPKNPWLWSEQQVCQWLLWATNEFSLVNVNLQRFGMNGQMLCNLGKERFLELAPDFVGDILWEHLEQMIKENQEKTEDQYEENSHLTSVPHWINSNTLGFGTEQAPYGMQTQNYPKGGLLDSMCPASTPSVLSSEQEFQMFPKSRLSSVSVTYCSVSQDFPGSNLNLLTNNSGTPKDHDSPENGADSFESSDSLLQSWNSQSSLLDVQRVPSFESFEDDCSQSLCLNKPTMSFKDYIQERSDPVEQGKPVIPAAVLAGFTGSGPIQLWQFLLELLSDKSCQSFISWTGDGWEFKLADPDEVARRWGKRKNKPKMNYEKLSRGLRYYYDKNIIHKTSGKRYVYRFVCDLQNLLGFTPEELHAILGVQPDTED
# How it was run: as §1
# [14] = molecular target: T9, SPDEF (Homo sapiens, UniProt O95238 1-335); settings: protein: recombinant; tags: N-terminal GST; dsDNA, one strand shown
# T9 sequence: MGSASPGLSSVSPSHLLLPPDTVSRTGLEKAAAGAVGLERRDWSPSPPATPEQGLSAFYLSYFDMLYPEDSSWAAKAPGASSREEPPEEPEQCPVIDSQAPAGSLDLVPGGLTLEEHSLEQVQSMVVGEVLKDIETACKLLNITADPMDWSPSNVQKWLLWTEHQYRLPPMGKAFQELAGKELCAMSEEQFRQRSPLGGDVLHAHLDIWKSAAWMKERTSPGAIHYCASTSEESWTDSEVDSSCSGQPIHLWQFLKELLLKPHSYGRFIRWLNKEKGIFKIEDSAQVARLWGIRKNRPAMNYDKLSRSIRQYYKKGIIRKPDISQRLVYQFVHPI
# How it was run: as §1
# [15] = molecular target: T10, ETV7 (Homo sapiens, UniProt Q9Y603 1-341); settings: protein: recombinant; tags: N-terminal GST; dsDNA, one strand shown
# T10 sequence: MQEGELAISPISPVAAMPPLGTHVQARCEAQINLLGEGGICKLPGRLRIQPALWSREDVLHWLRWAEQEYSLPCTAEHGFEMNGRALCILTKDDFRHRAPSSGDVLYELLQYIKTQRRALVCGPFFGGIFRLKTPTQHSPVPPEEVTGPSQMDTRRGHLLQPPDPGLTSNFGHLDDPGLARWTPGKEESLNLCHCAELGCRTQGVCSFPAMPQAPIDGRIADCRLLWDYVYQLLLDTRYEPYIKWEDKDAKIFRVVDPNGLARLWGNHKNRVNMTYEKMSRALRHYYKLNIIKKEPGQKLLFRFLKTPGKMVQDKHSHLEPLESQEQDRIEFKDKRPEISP
# How it was run: as §1
# [16] = molecular target: T11, ELF5 (Homo sapiens, UniProt Q9UKW6-2 1-255); settings: protein: recombinant; tags: N-terminal GST; dsDNA, one strand shown
# T11 sequence: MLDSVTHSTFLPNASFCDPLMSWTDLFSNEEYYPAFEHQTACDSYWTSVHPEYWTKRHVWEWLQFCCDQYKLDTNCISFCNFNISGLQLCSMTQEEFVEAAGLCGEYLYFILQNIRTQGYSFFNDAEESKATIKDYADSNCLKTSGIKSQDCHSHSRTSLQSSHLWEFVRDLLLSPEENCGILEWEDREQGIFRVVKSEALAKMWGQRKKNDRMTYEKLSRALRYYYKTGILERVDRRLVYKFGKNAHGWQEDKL
# How it was run: as §1
# [17] = molecular target: T12, ETV3 (Homo sapiens, UniProt P41162-2 1-143); settings: protein: recombinant; tags: N-terminal GST; dsDNA, one strand shown
# T12 sequence: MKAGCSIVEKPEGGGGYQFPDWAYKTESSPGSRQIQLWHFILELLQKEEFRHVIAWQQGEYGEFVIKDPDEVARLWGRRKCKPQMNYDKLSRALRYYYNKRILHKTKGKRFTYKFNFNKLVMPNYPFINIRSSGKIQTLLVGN
# How it was run: as §1
# [18] = molecular target: ETV6 (Homo sapiens, UniProt P41212 1-452); settings: protein: recombinant; tags: N-terminal GST; dsDNA, one strand shown
# Sequence of ETV6 (P41212 whole entry): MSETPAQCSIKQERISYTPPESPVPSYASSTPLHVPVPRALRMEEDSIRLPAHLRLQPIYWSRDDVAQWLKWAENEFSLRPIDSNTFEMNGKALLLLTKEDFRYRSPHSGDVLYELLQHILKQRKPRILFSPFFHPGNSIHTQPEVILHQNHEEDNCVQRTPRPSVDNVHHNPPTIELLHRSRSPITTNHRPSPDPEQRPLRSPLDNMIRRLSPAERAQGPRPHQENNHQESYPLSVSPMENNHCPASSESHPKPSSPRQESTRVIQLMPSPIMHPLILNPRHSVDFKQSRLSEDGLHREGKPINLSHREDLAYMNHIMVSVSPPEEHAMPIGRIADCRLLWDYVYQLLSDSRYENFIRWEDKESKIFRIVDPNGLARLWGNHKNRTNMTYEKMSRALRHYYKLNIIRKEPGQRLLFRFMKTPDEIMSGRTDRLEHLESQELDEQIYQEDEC
# How it was run: as §1
sequence,measurement,setting,value
TGCTCG,binding signal,[1],"1.23 fold enrichment (6-mer frequency, TF over GST control)"
same,binding signal,[2],"1.31 fold enrichment (6-mer frequency, TF over GST control)"
same,binding signal,[3],"1.56 fold enrichment (6-mer frequency, TF over GST control)"
same,binding signal,[4],"1.33 fold enrichment (6-mer frequency, TF over GST control)"
same,binding signal,[5],"1.24 fold enrichment (6-mer frequency, TF over GST control)"
same,binding signal,[6],"1.26 fold enrichment (6-mer frequency, TF over GST control)"
same,binding signal,[7],"1.21 fold enrichment (6-mer frequency, TF over GST control)"
same,binding signal,[8],"1.28 fold enrichment (6-mer frequency, TF over GST control)"
same,binding signal,[9],"1.17 fold enrichment (6-mer frequency, TF over GST control)"
same,binding signal,[10],"1.28 fold enrichment (6-mer frequency, TF over GST control)"
same,binding signal,[11],"1.38 fold enrichment (6-mer frequency, TF over GST control)"
same,binding signal,[12],"1.46 fold enrichment (6-mer frequency, TF over GST control)"
same,binding signal,[13],"1.29 fold enrichment (6-mer frequency, TF over GST control)"
same,binding signal,[14],"1.07 fold enrichment (6-mer frequency, TF over GST control)"
same,binding signal,[15],"1.18 fold enrichment (6-mer frequency, TF over GST control)"
same,binding signal,[16],"1.18 fold enrichment (6-mer frequency, TF over GST control)"
same,binding signal,[17],"1.3 fold enrichment (6-mer frequency, TF over GST control)"
same,binding signal,[18],"1.31 fold enrichment (6-mer frequency, TF over GST control)"

# Source: paper PMC7862700, “An all-to-all approach to the identification of sequence-specific readers for epigenetic DNA modifications on cytosine”
